# Results reported in publication PMC2807882, “Conservation of DNA-binding specificity and oligomerisation properties within the p53 family”.
# Legend:
# Assay in all cases: fluorescence anisotropy competition titration; 25 mM sodium phosphate (purification buffer pH 7.2), 225 mM NaCl, 10% v/v glycerol, 5 mM DTT, 0.2 mg/mL BSA, 22 C; low values mean tight binding
# Details in all cases: protein: recombinant; tags: N-terminal 6xHis-lipoyl-TEV tag, cleaved; chain copies: 4; dsDNA, one strand shown
# Dmp53 = target: T1, Dmp53 (Drosophila melanogaster, UniProt Q9N6D8 1-385)
# T1 sequence: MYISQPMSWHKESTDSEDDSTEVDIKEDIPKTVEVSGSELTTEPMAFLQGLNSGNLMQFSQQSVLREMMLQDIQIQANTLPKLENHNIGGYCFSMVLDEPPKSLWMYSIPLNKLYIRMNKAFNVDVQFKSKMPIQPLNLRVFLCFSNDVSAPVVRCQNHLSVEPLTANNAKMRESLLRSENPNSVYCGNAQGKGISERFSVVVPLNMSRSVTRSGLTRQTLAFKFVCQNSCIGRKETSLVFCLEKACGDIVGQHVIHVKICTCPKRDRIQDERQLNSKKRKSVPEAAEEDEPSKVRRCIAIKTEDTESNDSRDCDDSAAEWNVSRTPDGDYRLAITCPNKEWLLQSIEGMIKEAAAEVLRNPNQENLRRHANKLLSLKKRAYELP
# Drp53 = target: T2, Drp53 (Danio rerio, UniProt P79734 1-373)
# T2 sequence: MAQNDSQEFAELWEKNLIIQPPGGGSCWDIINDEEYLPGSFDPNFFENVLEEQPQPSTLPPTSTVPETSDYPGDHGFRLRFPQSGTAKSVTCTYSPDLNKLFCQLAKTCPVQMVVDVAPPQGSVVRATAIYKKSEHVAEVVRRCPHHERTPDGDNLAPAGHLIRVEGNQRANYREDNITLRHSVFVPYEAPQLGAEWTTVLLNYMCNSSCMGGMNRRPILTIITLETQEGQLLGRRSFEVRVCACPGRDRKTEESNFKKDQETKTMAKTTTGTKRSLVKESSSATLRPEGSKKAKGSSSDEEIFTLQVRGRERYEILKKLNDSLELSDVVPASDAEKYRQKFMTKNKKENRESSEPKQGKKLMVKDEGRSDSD
# Hsp53 = Hsp53 (Homo sapiens, UniProt P04637 1-393)
# Xlp53 = Xlp53 (Xenopus laevis, UniProt Q7T1D0 1-362)
# ΔNp63α = target: T3, ΔNp63α (Homo sapiens, UniProt Q9H3D4-2 1-586)
# T3 sequence: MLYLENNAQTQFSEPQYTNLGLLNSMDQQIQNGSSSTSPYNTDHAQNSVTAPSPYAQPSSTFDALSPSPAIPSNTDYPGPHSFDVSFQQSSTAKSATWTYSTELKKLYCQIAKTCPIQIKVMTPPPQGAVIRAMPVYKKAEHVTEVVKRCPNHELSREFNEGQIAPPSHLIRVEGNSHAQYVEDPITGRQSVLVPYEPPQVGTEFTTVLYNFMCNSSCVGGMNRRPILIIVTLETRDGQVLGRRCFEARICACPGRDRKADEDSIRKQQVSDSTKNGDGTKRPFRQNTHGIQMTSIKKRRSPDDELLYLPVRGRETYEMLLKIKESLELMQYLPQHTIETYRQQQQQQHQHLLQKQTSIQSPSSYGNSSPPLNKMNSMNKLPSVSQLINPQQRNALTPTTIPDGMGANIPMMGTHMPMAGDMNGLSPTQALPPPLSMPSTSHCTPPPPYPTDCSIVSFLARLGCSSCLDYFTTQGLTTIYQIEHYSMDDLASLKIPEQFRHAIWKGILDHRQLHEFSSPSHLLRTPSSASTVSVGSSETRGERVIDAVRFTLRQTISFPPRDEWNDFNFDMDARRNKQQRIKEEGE
# ΔNp63β = target: T4, ΔNp63β (Homo sapiens, UniProt Q9H3D4-4 1-461)
# T4 sequence: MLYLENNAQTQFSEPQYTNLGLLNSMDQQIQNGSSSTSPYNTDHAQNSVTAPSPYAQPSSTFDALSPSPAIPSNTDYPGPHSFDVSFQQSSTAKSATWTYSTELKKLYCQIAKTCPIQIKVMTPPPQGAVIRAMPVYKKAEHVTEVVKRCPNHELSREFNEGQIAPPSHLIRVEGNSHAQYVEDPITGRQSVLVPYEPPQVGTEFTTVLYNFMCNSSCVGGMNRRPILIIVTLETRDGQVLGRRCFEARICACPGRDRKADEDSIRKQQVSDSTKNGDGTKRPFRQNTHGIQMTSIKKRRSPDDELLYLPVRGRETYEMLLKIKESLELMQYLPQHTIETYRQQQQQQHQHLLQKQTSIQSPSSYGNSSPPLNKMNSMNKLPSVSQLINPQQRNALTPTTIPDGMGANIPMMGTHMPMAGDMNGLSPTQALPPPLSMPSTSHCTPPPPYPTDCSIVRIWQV
# ΔNp63γ = target: T5, ΔNp63γ (Homo sapiens, UniProt Q9H3D4-6 1-393)
# T5 sequence: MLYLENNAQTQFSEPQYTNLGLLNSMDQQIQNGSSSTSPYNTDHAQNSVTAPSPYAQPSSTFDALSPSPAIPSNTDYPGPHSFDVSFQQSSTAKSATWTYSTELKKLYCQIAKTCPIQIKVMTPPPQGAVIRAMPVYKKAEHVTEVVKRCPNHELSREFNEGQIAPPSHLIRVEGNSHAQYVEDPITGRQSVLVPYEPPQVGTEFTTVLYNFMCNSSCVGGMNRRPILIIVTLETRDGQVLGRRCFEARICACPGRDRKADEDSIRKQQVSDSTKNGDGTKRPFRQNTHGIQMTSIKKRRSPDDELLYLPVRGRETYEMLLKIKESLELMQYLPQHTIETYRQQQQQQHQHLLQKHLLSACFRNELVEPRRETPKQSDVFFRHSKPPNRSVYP
# ΔNp73β = target: T6, ΔNp73β (Homo sapiens, UniProt O15350-9 1-450)
# T6 sequence: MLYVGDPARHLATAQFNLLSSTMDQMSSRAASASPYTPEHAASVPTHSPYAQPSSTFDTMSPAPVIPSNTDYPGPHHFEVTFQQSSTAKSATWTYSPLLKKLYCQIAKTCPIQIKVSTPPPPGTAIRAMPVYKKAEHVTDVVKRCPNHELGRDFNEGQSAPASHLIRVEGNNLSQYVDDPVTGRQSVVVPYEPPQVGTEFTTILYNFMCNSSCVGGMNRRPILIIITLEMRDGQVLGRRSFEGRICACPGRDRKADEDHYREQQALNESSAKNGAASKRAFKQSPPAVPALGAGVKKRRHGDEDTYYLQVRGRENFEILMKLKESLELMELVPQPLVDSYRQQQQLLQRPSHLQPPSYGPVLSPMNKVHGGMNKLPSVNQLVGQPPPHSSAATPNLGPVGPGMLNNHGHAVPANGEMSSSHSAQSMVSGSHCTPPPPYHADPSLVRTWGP
# Mmp53 = Mmp53 (Mus musculus, UniProt P02340 1-390)
# p73CT = target: T7, p73CT (Homo sapiens, UniProt O15350 104-383)
# T7 sequence: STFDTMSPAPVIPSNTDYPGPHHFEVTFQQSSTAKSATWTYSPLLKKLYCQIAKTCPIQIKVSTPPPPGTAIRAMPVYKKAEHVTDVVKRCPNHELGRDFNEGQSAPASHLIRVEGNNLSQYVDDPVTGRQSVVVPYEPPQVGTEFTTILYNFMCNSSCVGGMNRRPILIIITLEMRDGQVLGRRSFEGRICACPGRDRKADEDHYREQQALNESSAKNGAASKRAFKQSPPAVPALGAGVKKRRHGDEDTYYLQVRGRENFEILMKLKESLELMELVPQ
# Xlp53, sequence (Q7T1D0 entry or part of it): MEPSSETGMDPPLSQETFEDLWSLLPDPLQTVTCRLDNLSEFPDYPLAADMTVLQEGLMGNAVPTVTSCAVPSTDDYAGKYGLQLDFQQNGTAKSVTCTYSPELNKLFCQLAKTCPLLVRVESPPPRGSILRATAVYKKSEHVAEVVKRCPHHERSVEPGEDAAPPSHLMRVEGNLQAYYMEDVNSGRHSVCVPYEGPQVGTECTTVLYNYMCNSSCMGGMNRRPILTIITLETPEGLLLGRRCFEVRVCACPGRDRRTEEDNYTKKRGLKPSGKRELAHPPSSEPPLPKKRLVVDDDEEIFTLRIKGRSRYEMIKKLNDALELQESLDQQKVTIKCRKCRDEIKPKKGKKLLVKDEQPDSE
# Hsp53, sequence (P04637 whole entry): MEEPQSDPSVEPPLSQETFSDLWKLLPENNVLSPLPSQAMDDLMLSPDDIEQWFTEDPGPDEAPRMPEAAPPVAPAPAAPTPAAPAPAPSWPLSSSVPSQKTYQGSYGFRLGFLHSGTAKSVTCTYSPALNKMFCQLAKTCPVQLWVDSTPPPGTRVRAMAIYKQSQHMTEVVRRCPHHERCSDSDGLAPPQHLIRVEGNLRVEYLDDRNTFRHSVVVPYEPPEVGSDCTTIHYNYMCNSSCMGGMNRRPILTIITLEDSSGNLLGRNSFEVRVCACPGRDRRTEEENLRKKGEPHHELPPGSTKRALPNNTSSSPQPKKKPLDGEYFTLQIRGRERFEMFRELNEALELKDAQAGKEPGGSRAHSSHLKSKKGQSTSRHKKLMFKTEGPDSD
# Mmp53, sequence (P02340 whole entry): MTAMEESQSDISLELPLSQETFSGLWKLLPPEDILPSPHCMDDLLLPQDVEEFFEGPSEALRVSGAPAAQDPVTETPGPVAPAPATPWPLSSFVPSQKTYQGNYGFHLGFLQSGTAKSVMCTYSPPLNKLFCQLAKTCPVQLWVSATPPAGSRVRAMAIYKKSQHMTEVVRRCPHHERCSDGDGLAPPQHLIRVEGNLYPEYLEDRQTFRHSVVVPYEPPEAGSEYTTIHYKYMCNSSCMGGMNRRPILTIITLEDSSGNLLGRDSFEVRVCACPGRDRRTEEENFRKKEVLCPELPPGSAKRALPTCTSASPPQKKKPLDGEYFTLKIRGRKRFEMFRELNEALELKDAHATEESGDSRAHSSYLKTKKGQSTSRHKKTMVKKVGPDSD
Sequence,binding signal (Dmp53) [delta log10 Kd],binding signal (Drp53) [delta log10 Kd],binding signal (Hsp53) [delta log10 Kd],binding signal (Xlp53) [delta log10 Kd],binding signal (ΔNp63α) [delta log10 Kd],binding signal (ΔNp63β) [delta log10 Kd],binding signal (ΔNp63γ) [delta log10 Kd],binding signal (ΔNp73β) [delta log10 Kd],binding signal (Mmp53) [delta log10 Kd],binding signal (p73CT) [delta log10 Kd]
CGCGGACAGGTCCGGACATGTCCCGC,0.35,0.65,0.36,0.41,0.17,0.43,0.43,0.49,0.4,0.41
CGCCGACATGTCCGGACATGTCCCGC,0.03,0.15,0.17,0.1,0.04,0.07,0.09,0,0.15,0.06
CGCGGACCTGTCCGGACATGTCCCGC,0.54,0.77,0.45,0.48,0.3,0.57,0.58,0.64,0.4,0.56
CGCGGATATGTCCGGACATGTCCCGC,1.01,0.58,0.56,0.62,0.68,0.85,0.97,1.04,0.34,1.06
CGCGGACATGCCCGGACATGTCCCGC,0.26,–,0.03,0.03,0.06,0.13,0.12,0.03,–,0.05
CGCTGACATGTCCGGACATGTCCCGC,0.02,0.22,0.16,0.13,0.08,0.1,0.1,0.11,0.18,0.09
CGCGAACATGTCCGGACATGTCCCGC,0,0.08,0.05,0.01,0,0.02,0.1,0.03,0.08,0.05
CGCGGACGTGTCCGGACATGTCCCGC,0.18,0.54,0.43,0.44,0.07,0.2,0.19,0.27,0.31,0.22
CGCGGACATGTTCGGACATGTCCCGC,0.17,0.38,0.34,0.39,0.17,0.47,0.33,0.48,0.19,0.36
CGCGGAAATGTCCGGACATGTCCCGC,1.31,1.13,0.77,0.9,1.08,0.93,1.4,1.49,0.52,1.35
CGCGGACATGTGCGGACATGTCCCGC,0.23,0.54,0.49,0.57,0.3,0.46,0.49,0.65,0.36,0.53
CGCGCACATGTCCGGACATGTCCCGC,0.21,0.41,0.37,0.27,0.15,0.36,0.37,0.44,0.28,0.39
CGCGGGCATGTCCGGACATGTCCCGC,0.25,0,0.07,0.01,–,0,0.06,–,0.03,–
CGCGGACATGGCCGGACATGTCCCGC,0.93,–,0.73,0.89,0.85,1.06,1.21,1.18,–,1
CGCGGCCATGTCCGGACATGTCCCGC,0.75,0.86,0.66,0.82,–,0.88,0.93,–,0.46,–
CGCGGACACGTCCGGACATGTCCCGC,0.25,0.65,0.53,0.7,0.25,0.57,0.52,0.62,0.36,0.58
CGCGTACATGTCCGGACATGTCCCGC,0.12,0.21,0.21,0.13,0.08,0.23,0.21,0.24,0.19,0.24
CGCGGACATGACCGGACATGTCCCGC,0.24,–,0.42,0.43,0.43,0.62,0.72,0.78,–,0.57
CGCGGACAAGTCCGGACATGTCCCGC,0.22,0.35,0.16,0.18,0.02,0.15,0.19,0.12,0.27,0.19
CGCGGACATGTCAGGACATGTCCCGC,0.14,0.32,0.31,0.27,0.09,0.13,0.13,0.27,0.2,0.2
CGCGGACATTTCCGGACATGTCCCGC,1.55,1.37,0.44,0.88,1.1,1.2,1.46,1.43,0.65,1.58
CGCGGACATGTACGGACATGTCCCGC,0.07,0.39,0.34,0.35,0.15,0.29,0.32,0.4,0.27,0.36
CGCGGACATGTCTGGACATGTCCCGC,0.03,0.02,0.13,0.07,0.04,0.05,0.05,0,0.11,0.08
CGCGGACATCTCCGGACATGTCCCGC,1.51,1.3,0.9,1.38,1.33,1.45,1.68,1.8,0.67,1.56
CGCGGACATGTCGGGACATGTCCCGC,0.02,0.19,0.27,0.22,0.11,0.11,0.1,0.17,0.24,0.17
CGCGGACTTGTCCGGACATGTCCCGC,0.36,0.3,0.14,0.16,0.06,0.27,0.41,0.36,0.24,0.45
CGCAGACATGTCCGGACATGTCCCGC,0.03,0.01,0.01,0,0,0.03,0.04,0.01,0.05,0.02
CGCGGACATATCCGGACATGTCCCGC,0.98,1.14,0.83,1.01,0.92,1.2,1.31,1.32,0.63,1.44
CGCGGTCATGTCCGGACATGTCCCGC,0.36,0.48,0.42,0.35,–,0.53,0.49,–,0.29,–
CGCGGAGATGTCCGGACATGTCCCGC,1.2,0.95,0.74,1.07,0.84,1.29,1.19,1.32,0.4,1.18
